# SMN2 splice up – SMN2 splice variant enhancement | HEK293 SMN2-luciferase splicing reporter, luminescence, 30-36 h | Potency, µM (highest dose often 46.1 µM), inactives show top-dose activity change, positive = activation, hits mostly activators | 210,000 tested, 2.8% active; further: % of control where 0% means no effect; nearly all actives have a fitted effect of over 55% in size
#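 HEK293 cells carry an SMN2 […]–luciferase reporter in which exon 7 inclusion puts luciferase in frame. Cells were plated 10-12 h before compound addition, then incubated 30-36 h at 37C. ONE-Glo luminescence was read; sodium butyrate at 4.5 mM final served as control.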
# ELG1 DNA repair – inhibitors of ELG1-dependent DNA repair in HEK293T cells | Potency, µM (doses to about 46.1 µM), for the others: at the highest dose activity change, negative = inhibition, most hits filed as inhibitors | AID 504467 | HEK293T ELG1-luciferase reporter, luminescence, 16 h; DNA damage induced by 5-fluorouridine | 330,000 tested, 2.3% active; further: on the % scale 0 is the no-effect control and ±100 the full control effect; nearly all actives have a fitted effect of over 55% in size
#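 DMSO vehicle served as the neutral condition. Each well held 2,000 cells given 5-fluorouridine plus compound; after 16 hr at 37 °C/5% CO2, ONE-Glo was added and luciferase measured 30 min later.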
# NPC1 promoter act – activates the NPC1 promoter. 320,000 tested, 2.4% active. Huh7 NPC1 promoter luciferase reporter, 24 h. AID 485313. Potency, µM (highest dose often 9.22 µM), for the others: top-dose activation, usual class: activators; further: % of control where 0% means no effect; nearly all actives have a fitted effect of over 60% in size
#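 NPC1 promoter–luciferase Huh7 cells; 24 h compound; luminescence.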
# Rab9 promoter act – Rab9 promoter activation; AID 485297; Huh7 Rab9 promoter-luciferase reporter, luminescence, 24 h; Potency, µM (top dose mostly 9.22 µM), without a hit: at the highest dose activation, negative = inhibition, usual class: activators; 320,000 tested, 2.8% active; further: % of control where 0% means no effect; nearly all actives have a fitted effect of over 60% in size
#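 Cell-based reporter: Huh7 stable for Rab9 promoter-driven luciferase, plated in reduced-serum medium with 10% FBS at 1500 cells/well, compound-treated 24 h at 37 °C, luminescence read after 10 min reagent.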
# FLuc counter – firefly luciferase modulation, counter-screen for miR-21 project | P08659 | 360,000 tested, 6.9% active | AID 588342 | Potency, µM (top dose mostly 57.5 µM), for inactives: at the top dose activity change, negative = inhibition, usual class: inhibitors | purified FLuc, Km substrates, luminescence inhibition;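 further: plate controls were vehicle for no effect and reference inhibitor for full effect; nearly all actives have a fitted effect of over 55% in size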
# Target sequence (P08659 whole entry, looked up): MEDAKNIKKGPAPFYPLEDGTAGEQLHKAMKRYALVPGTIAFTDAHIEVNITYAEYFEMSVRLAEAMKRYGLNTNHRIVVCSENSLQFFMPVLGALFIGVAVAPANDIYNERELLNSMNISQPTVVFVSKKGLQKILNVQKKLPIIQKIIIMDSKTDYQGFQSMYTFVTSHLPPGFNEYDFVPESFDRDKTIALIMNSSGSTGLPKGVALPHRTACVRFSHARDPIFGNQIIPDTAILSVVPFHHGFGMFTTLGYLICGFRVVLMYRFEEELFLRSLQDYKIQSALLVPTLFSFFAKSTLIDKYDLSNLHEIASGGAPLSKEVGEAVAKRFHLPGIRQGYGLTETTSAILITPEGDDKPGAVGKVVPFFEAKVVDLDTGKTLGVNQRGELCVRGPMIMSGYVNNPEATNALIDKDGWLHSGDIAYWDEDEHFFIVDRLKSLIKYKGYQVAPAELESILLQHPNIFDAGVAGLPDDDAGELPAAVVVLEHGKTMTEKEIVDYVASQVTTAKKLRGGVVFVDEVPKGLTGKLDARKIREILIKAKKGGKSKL
#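 Purified P. pyralis luciferase (10nM final) with 10uM D-luciferin and 10uM ATP (Km levels) in 50mM Tris acetate pH 7.5, 10mM Mg acetate, 0.01% Tween-20, 0.05% BSA; qHTS 6-point titration, ~60 µM downward; luminescence read.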
# ELG1 genotoxic – genotoxicity induction in ELG1-luciferase HEK293T cells. AID 504466. 330,000 tested, 1.3% active. HEK293T ELG1-luciferase reporter, luminescence, 16 h. Potency, µM (top dose mostly 46 µM), without a hit: at the top dose activity change, positive = activation, usual class: activators; further: % of control where 0% means no effect; nearly all actives have a fitted effect of over 60% in size
#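 Luminescence read-out: rising ELG1-luciferase signal, reflecting elevated ELG1 protein under genetic stress, flags genotoxic compounds. Cells were treated for 16 hr at 37 °C before ONE-Glo detection.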
# * marks the source's active call; other numbers are inactive results; u = inconclusive; x = not tested or not shown; [ ] = another dose, or the depositor's remark. The list is not random: actives were taken first. Their share in the collection is about 9.3%. The call rests on the fitted dose curve; in most records, active means well fitted curve in the direction sought with a large enough effect; inconclusive means small, poorly fitted or top-dose-only effect, or another doubt; inactive means no such curve, though single readings can be large; an effect the other way counts as inactive or inconclusive. Potency means the concentration at half of the fitted maximal effect.
SMILES,SMN2 splice up,ELG1 DNA repair,NPC1 promoter act,Rab9 promoter act,FLuc counter,ELG1 genotoxic
Cc1cccc(-c2noc(-c3ccccc3C(=O)NCc3ccco3)n2)c1,x,-1.0%,u,u,9.53µM*,1.3%
CC(=O)Nc1ccc(S(=O)(=O)NCC2CCC(C(=O)NCCc3ccc(C)cc3)CC2)cc1 (configuration not stated),x,x,x,x,-4.4%,x
Cc1cccc(NC(=O)c2nc[nH]c2C(=O)N[C@@H](CCCCNC(=O)OC(C)(C)C)C(=O)OC(C)(C)C)c1,x,14.6µM*,-4.2%,-4.4%,-3.1%,-14.7%
O=c1[nH]c(-c2ccccn2)cc2ccccc12,15.8µM*,u,u,u,16.9µM*,u
CCn1ccc2cc(S(=O)(=O)N3CCCN(C(=O)NCC(=O)OC)CC3)ccc21,x,x,x,x,-2.1%,x
CCOc1cc(C#N)c(NC(=O)c2ccc(OC)c(S(=O)(=O)N3CCCCC3)c2)cc1OCC,6.9%,x,x,x,-8.9%,x
CC(C)COc1ncnc2c1sc1nc3c(cc12)COC(C)(C)C3,x,u,3.98µM*,3.16µM*,23.9µM*,u
c1ccc2c(c1)NC1(CCCCCC1)n1c-2nc2ccccc21,10µM*,u,u,3.16µM*,13.5µM*,3.98µM*
COc1cc(N/N=C/c2ccc(N(C)C)cc2)ncn1,2.24µM*,u,1.26µM*,u,0.849µM*,1.16µM*
CCOc1ccccc1NC(=O)c1nn(C)c2c1CSc1ccccc1-2,x,x,x,x,-10.9%,x
CCN(CC)C(=O)C1CCCN(c2ncnc3c2cnn3-c2cccc(C)c2)C1 (configuration not stated),-18.4%,u,-2.8%,-6.6%,u,u
CCc1cccc(C)c1NC(=O)Nc1csc2c1CCCC2,2.4%,x,x,x,3.5%,x
CCc1ccc(CN2CCc3nc(N4CCN(c5ccccc5F)CC4)ncc3C2)cc1,x,x,x,x,-0.3%,x
COC(=O)c1ccccc1NC1=C/C(=N\S(=O)(=O)c2ccc(C(=O)O)cc2)c2ccccc2C1=O,x,u,-29.1%,-5.0%,u,-13.2%
Cc1cccc(NC(=O)CSc2nnc(NC(=O)C3CC3)s2)c1C,x,24.9%,-0.7%,16.3%,0.5%,7.7%
CCOc1ccc(CCNC(=O)Cn2ccc3ccccc3c2=O)cc1OCC,6.5%,13.5%,-3.2%,0.3%,-0.9%,6.1%
Cc1ccsc1/C=N/Nc1nc(=O)[nH]nc1C,17.8µM*,u,u,2.82µM*,u,u
O=C(Nc1ccc(F)cc1)Nc1nnc(SCC(=O)N2CCCCC2)s1,x,x,x,x,4.6%,x
COc1ccc(NC(=O)c2ccc(Br)o2)cc1,14.1µM*,u,u,u,9.53µM*,u
CCOC(=O)c1c(C)[nH]c(N=Nc2cccc(OC)c2)c1C,14.1µM*,u,1.78µM*,1.12µM*,1.69µM*,u
CC1(C)Cc2c(sc3c2c(=N)n(Cc2ccco2)c(=O)n3Cc2ccccc2)CO1,26.5%,11.6µM*,-2.7%,8.2%,-1.7%,-0.4%
COc1ccc(OCCSc2nc(N)cc(=O)[nH]2)cc1,x,-12.4%,-2.0%,-2.3%,-10.6%,0.5%
O=C(Nc1ncc(Cc2ccc(C(F)(F)F)cc2)s1)c1ccc(-c2cccc([N+](=O)[O-])c2)o1,-59.9%,20.6µM*,-12.2%,-10.3%,1.6%,-3.0%
CC(=O)Nc1cc(C(=O)OCC(=O)c2ccc(C)cc2)ccc1C,u,u,3.98µM*,2.24µM*,6.01µM*,u
Cc1ccc(NC(=O)c2oc3ccccc3c2NC(=O)C2CCCO2)cc1C (configuration not stated),12.6µM*,u,2.82µM*,2.51µM*,u,7.3%
SMILES,SMN2 splice up,ELG1 DNA repair,NPC1 promoter act,Rab9 promoter act,FLuc counter,ELG1 genotoxic
CCn1c(SCC(=O)Nc2ccccc2C)nc2nc3c(cc2c1=O)COC(C)(C)C3,x,13µM*,1.9%,-2.3%,-1.1%,-8.9%
CN(C(=O)c1ccc2c(c1)OCO2)C1(C(=O)NC2CCCC2)CCCCC1,2.2%,-1.2%,1.5%,-3.3%,1.2%[2.3 µM],-3.7%
CC(C)CC(=O)Nc1ccc2nn(-c3ccccc3)nc2c1,6.31µM*,u,1.58µM*,1.58µM*,2.69µM*,u
O=C(NC1CCCCCC1)C(=O)NC1CCCC1,12.6µM*,u,u,2.24µM*,u,18.5%
O=C(CSc1nnc(NC(=O)c2cccc(F)c2)s1)NC1CCCC1,x,u,17.1%,18.4%,6.01µM*,16.1%
Cc1ccc2c(=O)cc(C(=O)NCc3ccccc3)oc2c1C,x,1.7%,1.9%,-0.6%,-0.6%,-3.3%
CCCN1Cc2cccc(C(=O)Nc3ccc4c(c3)OCO4)c2C1=O,x,u,-1.5%,0.5%,u,9.2%
COc1ccc(C2C=C(c3ccccc3)Nc3nnnn32)cc1 (configuration not stated),3.1%,u,3.98µM*,u,3.4%,12.6%
Cc1[nH]c2c(C)cccc2c(=O)c1CN1CCCCCC1,x,-2.2%,0.1%,-0.2%,-0.1%,-0.7%
CC1(c2ccc(OCC(N)=O)cc2)NC(=O)NC1=O (configuration not stated),x,-0.5%,-1.3%,-1.9%,0.0%,-1.1%
Cc1noc(NS(=O)(=O)c2ccc(NC(=O)c3ccc(Br)o3)cc2)c1C,-2.9%,11.5%,3.7%,0.3%,-13.5%,2.3%
Cc1ccc(CS/C(Nc2ccccc2C)=C(\C#N)C(=O)NCc2ccco2)c(C)c1,-22.7%,14.6µM*,-3.5%,1.0%,-1.9%,-6.9%
CN1CCN(c2ccc(NC(=O)Cc3ccccc3)cc2)CC1,17.4%,u,u,u,19µM*,11.6µM*
O=[N+]([O-])c1cc(F)c2cccnc2c1O,x,20.6µM*,-0.9%,1.9%,-2.3%,-11.2%
O=C(Oc1ccc(C(=S)N2CCOCC2)cc1Cl)c1ccccc1F,x,u,-3.8%,-4.5%,u,-0.6%
O=C(c1ccc(Cl)cc1)N1CCCCC(Cl)C1=O (configuration not stated),6.3%,-8.3%,-3.7%,8.4%,1.2%,-3.3%
CN(C)c1ccc(NC(=O)CC(NCc2cccnc2)C(=O)O)cc1 (configuration not stated),-2.2%,x,x,x,-0.7%,x
O=C(COC(=O)c1cccnc1SCC(=O)NCc1ccccc1)NCc1ccccc1,25.1%,-12.2%,0.7%,11.4%,2.69µM*,4.2%
Cc1cc(NS(=O)(=O)c2ccc(NC(=O)/C=C/c3ccccc3Cl)cc2)no1,x,5.5%,-4.8%,1.6%,8.49µM*,10.0%
COc1ccc(-c2cn(-c3ccc(OC)cc3)c3[n+]2-c2ccccc2CC3)cc1,-48.9%,9.2µM*,-31.0%,-41.9%,3.3%,-3.2%
CCOc1ccccc1NC(=O)Nc1ccc2nc(N3CCN(C)CC3)cc(C)c2c1,x,x,x,x,5.36µM*,x
CC(=O)Nc1cccc(-c2csc(Nc3ncccn3)n2)c1,3.55µM*,u,3.16µM*,1.58µM*,2.13µM*,u
CCc1ccc(S(=O)(=O)Nc2cccc(-c3ccc4nnc(C)n4n3)c2)s1,x,0.3%,-7.9%,-1.1%,-1.5%,14.4%
COc1cccc(C(=O)N/N=c2\sc3ccccc3n2C)c1,18.5%,u,1.0%,-4.0%,u,3.4%
